Measurements: PubChem BioAssay (Tox21)
“And” between values parts separate entries of the source, which are not always exact repeats. Equal values may be shown once. Records with an inconclusive call do not appear. The source made the active and inactive calls. Calls come from the whole dose curve.

Test: qHTS assay for small molecule disruptors of the mitochondrial membrane potential - cell viability (AID 720634); note: nearly all actives have a fitted effect of over 20% in size;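 for activity change, negative = cytotoxicity: human HepG2 liver cancer cells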
Conditions: HepG2 viability, ATP luminescence (CellTiter-Glo), 1 h; series mostly up to 83.2 µM; activity change, negative = cytotoxicity: at the top concentration
Excerpt: U.S. Tox21 Program National Center for Advancing Translational Sciences [NCATS] NIH Chemical Genomics Center [NCGC] U.S. Environmental Protection Agency [EPA] National Institutes of Environmental Health Sciences [NIEHS] National Toxicology Program [NTP] U.S. Food and Drug Administration [FDA] Tox21 Assay Overview: Mitochondrial membrane potential (MMP), one of the parameters for mitochondrial function, is generated by mitochondrial electron transport chain that creates an electrochemical gradient by a series of redox reactions. This gradient drives the synthesis of ATP, a crucial molecule for various cellular processes. Measuring MMP in living cells is commonly used to assess the effect of chemicals on mitochondrial function; decreases in MMP can be detected using lipophilic cationic fluorescent dyes. […] The dye accumulates in the mitochondria of healthy cells as aggregates, with red fluorescence. The mitochondrial potential decreases and the dye could not accumulate in the mitochondria and remains in the cytoplasm in monomers, with green fluorescence. In addition to the mitochondrial potential assay, these cells were also used to test the cytotoxicity by determining the cell viability in the culture based on the quantitation of ATP present. The cytotoxicity was measured in the same assay well of MMP assay.
Tox21 Assay Protocol Summary: 2,000 HepG2 cells in 5 uL/well were dispensed into black, clear-bottom 1536-well plates using a Multidrop Combi (Thermo Scientific) dispenser. The assay plates were incubated for an overnight at 37 C to allow cells to attach to the wells, followed by the transfer of 23 nL compound or DMSO vehicle by a pin tool (Kalypsys). The plates were incubated for 1 hr at 37 C and 5% CO2, followed by the addition of 5 uL of 2X m-MPI dye into each well using Flying Reagent Dispenser (Aurora Discovery) and then CellTiter-Glo reagent was added at 4 uL/well and incubated 30 min at room temperature. Then luminescence intensity was quantified on a ViewLux CCD-based plate reader.
% is set by controls: 0 for no effect and ±100 for the full control effect; potency is the fitted concentration of half-maximal effect.

| Structure (SMILES) | activity change, negative = cytotoxicity | Potency |
| --- | --- | --- |
| O=C(N[C@H]1CN2CCC1CC2)c1ccc2c(c1)OCCO2 | 3.13% (inactive) | – |
| CCC1(CCC(C)C)C(=O)NC(=O)NC1=O | -6.21% (inactive) | – |
| CC[N+]1(CCOC(=O)C(O)(c2ccccc2)c2ccccc2)CCCCC1 | -11.6% (inactive) | – |
| CC(C)(C)CC(C)(C)c1ccc(O)cc1 | – | 23.7 µM (active) and 17.2 µM (active) |
| CC[N+]1(C)CCCC(OC(=O)C(O)(c2ccccc2)c2ccccc2)C1 (stereo not given) | -1.17% (inactive) | – |
| O=C(NC(=O)c1cc(F)c(F)cc1Cl)Nc1cc(F)ccc1N1CCC(C(=O)O)CC1 | 5.37% (inactive) | – |
| NCCc1cc(O)c(O)cc1O | 4.82% (inactive) | – |
| C=CCN1C[C@H](C)N([C@H](c2ccc(C(=O)N(CC)CC)cc2)c2cccc(OC)c2)C[C@H]1C | -4.49% (inactive) | – |
| O=S(=O)(c1ccccc1)c1ccccc1 | -5.47% (inactive) | – |
| O=C(O)C(O)C(O)C(=O)O (stereo not given) | 14.4% (inactive) | – |
| C=C(C)C(=O)OCCCCOC(=O)C(=C)C | -14.8% (inactive) | – |
| CCCC1CCCCN1 (stereo not given) | -2.66% (inactive) | – |
| CNC(=O)Oc1cccc(N=CN(C)C)c1 | 4.31% (inactive) | – |
| O=[N+]([O-])c1cc(Cl)c(Cl)cc1Cl | -2.43% (inactive) | – |
| O=C(O)COc1cc(Cl)c(Cl)cc1Cl | – | inactive |
| OCCCl | 8.92% (inactive) | – |
| O=C1NC(=O)C(=O)C(=O)N1 | 8.25% [at 95.3 µM] (inactive) | – |
| CC(C)CCON=O | – | inactive |
| C=CC(=O)OCC | 3.42% [at 95.3 µM] (inactive) | – |
| C[C@H]1[C@@H]2Cc3ccc(O)cc3[C@@]1(C)CCN2C | 11.5% [at 257 µM] (inactive) | – |

| Structure (SMILES) | activity change, negative = cytotoxicity | Potency |
| --- | --- | --- |
| OCCSSCCO | 9.76% (inactive) | – |
| CCCCC1C(=O)NC(=O)N(C2CCCCC2)C1=O (stereo not given) | 13.4% (inactive) | – |
| COc1cc(C[C@@H](C)N)c(OC)cc1Br | 3.87% [at 95.3 µM] (inactive) | – |
| OCC1CO1 (stereo not given) | – | inactive |
| CC(C)C1(C)N=C(c2ncccc2C(=O)O)NC1=O (stereo not given) | 7.56% (inactive) | – |
| COCc1cnc(C2=NC(C)(C(C)C)C(=O)N2)c(C(=O)O)c1 (stereo not given) | -13.6% (inactive) | – |
| CC(C)OC(=O)Cc1ccccc1 | -1.84% [at 95.3 µM] (inactive) | – |
| NP(N)(=O)NC(=O)c1ccc(F)cc1 | -0.884% (inactive) | – |
| CC(Oc1cccc(Cl)c1)C(=O)O (stereo not given) | 36.1% (inactive) | – |
| CC(C)CCCCCCCOC(=O)c1ccccc1C(=O)OCCCCCCCC(C)C | 3.87% (inactive) | – |
| COc1ccc2c(c1OC)C(=O)O[C@H]2[C@@H]1c2cc3c(cc2CCN1C)OCO3 | -13.4% (inactive) | – |
| CCCCC(CC)COC(=O)c1c(Br)c(Br)c(Br)c(Br)c1C(=O)OCC(CC)CCCC (stereo not given) | 8.05% (inactive) | – |
| COC1CC(=C(c2cccs2)c2cccs2)C[N+](C)(C)C1 (stereo not given) | -6.66% (inactive) | – |
| C=CCSSCC=C | 9.03% (inactive) | – |
| CCCC[N+](CCCC)(CCCC)CCCC | -5.42% (inactive) | – |
| C=CC(=O)NC(C)(C)CC(C)=O | -5.96% (inactive) | – |
| O=C=NC1CCCCC1 | -5.92% (inactive) | – |
| CCC(C)Cl (stereo not given) | 5.13% (inactive) | – |
| Cc1ncc(C[n+]2csc(CCO)c2C)c(N)n1 | – | inactive |
| SCc1ccccc1 | 6.38% [at 95.3 µM] (inactive) | – |
